Compounds without any hit were thinned out: in the full panel of roughly 83,000, 20% have a hit.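 Cells were grown in 96-well plates and exposed to the test compound at a single concentration for 48 hours; results are reported as percent growth, with values below 10 considered active.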 Unmarked numbers belong to inactive results. The source made the active and inactive calls.

Some test systems named below: HCT-15 colon; HT29 colon; SNB-75 CNS; SNB-19 CNS; U251 CNS; SK-MEL-5 melanoma; UACC-62 melanoma; LOX IMVI melanoma; SK-MEL-28 melanoma; SK-MEL-2 melanoma; EKVX NSCLC; UO-31 renal; TK-10 renal; ACHN renal; CAKI-1 renal; A498 renal; CCRF-CEM leukemia; MOLT-4 leukemia; PC-3 prostate; SN12C renal.
Holding throughout (test): NCI-60 one-dose screen, 48 h (100 = growth as untreated, 0 = no growth, -100 = all killed)
What all share (conditions): 10 µM unless noted

For the molecule `CCOC(=O)c1c(-c2ccc(Cl)cc2)c(C#N)c2c(C#N)c(N)nn2c1N`, the growth in the test with HCT-15 colon was 47.2%; with HT29 colon, 49.7%; in the test with SNB-75 CNS, 79.8%; with SNB-19 CNS it was 74.7%; in the test on U251 CNS it was 66.4%; in the test with SK-MEL-5 melanoma it was 52.3%. Also, the growth is 46.4% in the test with UACC-62 melanoma; 65.8% with LOX IMVI melanoma; 62.6% in the test with SK-MEL-28 melanoma; 52.5% in the test with SK-MEL-2 melanoma; 60.1% in the test with EKVX NSCLC; 66.4% in the test with UO-31 renal. Besides, the growth in the test with TK-10 renal was 84.4%; with ACHN renal it was 72%; in the test with CAKI-1 renal it was 66%; in the test on A498 renal it was 29.3%; in the test with CCRF-CEM leukemia it was 30.5%; in the test with MOLT-4 leukemia, 25.6%.

For `Cc1cc(N2CCN(C)CC2)nc(NCc2cc(Nc3ccnc4cc(Cl)ccc34)ccc2F)n1`, the growth in the test with HCT-15 colon is -17.6% (active); in the test with SNB-75 CNS, 21.2%; in the test on SNB-19 CNS, 34.3%; with U251 CNS it was -51.3% (active); in the test on PC-3 prostate, 28.6%; in the test with SK-MEL-5 melanoma, -98% (active). In addition, the growth in the test on UACC-62 melanoma was -59.1% (active); in the test with LOX IMVI melanoma it was -70.1% (active); in the test with SK-MEL-28 melanoma, -75.4% (active); in the test with SK-MEL-2 melanoma, -67.8% (active); in the test with EKVX NSCLC, 27.4%; in the test on SN12C renal, -20.8% (active). The growth with UO-31 renal is -27.1% (active); in the test on TK-10 renal, -29.5% (active); in the test with ACHN renal, -10.6% (active); in the test on CAKI-1 renal, 12.9%; in the test on A498 renal, -40.7% (active); with CCRF-CEM leukemia it was -4.6% (active). In addition, the growth in the test with MOLT-4 leukemia was 10.2%.

Regarding `C#CC#CC#CC#CC#CC#CC#CC#CC[C@H]1OC[C@H](COC(=O)O[C@@H](C(=O)O[C@H]2C[C@@]3(O)[C@@H](OC(=O)c4ccccc4)[C@@H]4[C@]5(OC(C)=O)CO[C@@H]5C[C@H](O)[C@@]4(C)C(=O)[C@H](OC(C)=O)C(=C2C)C3(C)C)[C@@H](NC(=O)c2ccccc2)c2ccccc2)O1`, the growth in the test on HT29 colon is 8.74% (active); with SNB-75 CNS it was 37.6%; with SNB-19 CNS it was 50.3%; in the test with U251 CNS, 37.8%; with PC-3 prostate, 32.7%; with SK-MEL-5 melanoma it was 60.5%. In addition, the growth in the test on UACC-62 melanoma was 46.2%; in the test with LOX IMVI melanoma it was 39.7%; in the test on SK-MEL-28 melanoma it was 52.1%; in the test on SK-MEL-2 melanoma, 73.9%; with EKVX NSCLC, 74.5%; in the test with SN12C renal, 46.5%. Besides, the growth was 100% in the test with UO-31 renal; 102% with TK-10 renal; 87.6% in the test with ACHN renal; 77.1% with CAKI-1 renal; 50.2% with A498 renal; 26.7% in the test on CCRF-CEM leukemia. The growth in the test on MOLT-4 leukemia was 43.3%.

For the molecule `Cc1cccc(N2CCN(C(=S)c3ccc4c(c3)OCO4)CC2)c1`, the growth in the test with HT29 colon is 6.38% (active); with SNB-75 CNS it was -21.4% (active); with SNB-19 CNS, 47.1%; in the test on U251 CNS, 20.7%; with PC-3 prostate, 19.5%; in the test on SK-MEL-5 melanoma it was 6.14% (active). The growth in the test on UACC-62 melanoma was 29.1%; in the test on LOX IMVI melanoma, 32.8%; with SK-MEL-28 melanoma it was 54%; with SK-MEL-2 melanoma, 9.2% (active); in the test with EKVX NSCLC, 47.1%; with SN12C renal, 40%. Further, the growth was 25.6% in the test with UO-31 renal; 36.5% in the test with TK-10 renal; 43.1% in the test with ACHN renal; 15.1% in the test on CAKI-1 renal; 11.7% with A498 renal; 16.5% with CCRF-CEM leukemia. In addition, the growth in the test with MOLT-4 leukemia is 22%.

Regarding `C=CCN=C(N)SCCCCCCSC(N)=NCC=C`, the growth with HT29 colon was 73.2%; in the test on SNB-75 CNS, 98.8%; in the test with SNB-19 CNS, 102%; in the test on U251 CNS it was 87.4%; with PC-3 prostate it was 68.5%; with SK-MEL-5 melanoma, 101%. The growth with UACC-62 melanoma is 87.5%; in the test with LOX IMVI melanoma, 93.1%; with SK-MEL-28 melanoma, 103%; in the test with SK-MEL-2 melanoma it was 80.5%; in the test on EKVX NSCLC, 98.4%; with SN12C renal it was 97.4%. The growth was 80.6% in the test with UO-31 renal; 79.6% with TK-10 renal; 106% with ACHN renal; 97.7% in the test on CAKI-1 renal; 79.3% in the test with A498 renal; 106% in the test with CCRF-CEM leukemia. Further, in the test with MOLT-4 leukemia, the growth was 81.8%.

The values are drawn from PubChem BioAssay (NCI).
